Experiment [1] concerns the target Albumin (Bos taurus) (UniProt P02769). Kind of experiment: bovine serum albumin binders on microarray, profiling panel, artefact control for SMM control protein annotation, biochemical, small-molecule microarray, Alexa647 label, 635/667 nm fluorescence (AID 1118).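 Also: score merges 667 nm emission intensity and signal-to-noise per printed compound spot.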 To be noted: BSA-A647 binding, fluorescence 635 nm, higher = more signal.
A short description of experiment [2]: small-molecule microarray binders of probe aXIP, primary screen, biochemical, NeuroSMM set, 635/667 nm fluorescence (AID 1119).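 Also: probe is the protein aXip251-270 applied at 1 µg/mL to compound-printed slides; binding of probe to printed compounds measured as 667 nm fluorescence plus signal to noise.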 To be noted: higher = more signal, called active from +8 up or from −8 down.
A short description of experiment [3]: small-molecule binders of probe aNOTCH3, primary screen, biochemical, small-molecule microarray, 635/667 nm fluorescence (AID 1120).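 Also: probe is a biotin-tagged antibody raised against NOTCH3 rather than NOTCH3 protein; score merges spot fluorescence near 667 nm with spot signal to noise.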 To be noted: higher = more signal.
Experiment [4] is described as follows: small-molecule binders of probe aNOTCH2, primary screen, biochemical, small-molecule microarray, 635/667 nm fluorescence (AID 1121).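 Also: score merges feature fluorescence read at 667 nm with its signal to noise.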 To be noted: higher = more signal.
For experiment [5], the target named is Carbonic anhydrase 2 (Homo sapiens) (UniProt P00918). Kind of experiment: CAII small-molecule binders, profiling panel, biochemical, small-molecule microarray, Alexa647-labelled CAII (AID 1122). To be noted: CAII-A647 binding fluorescence, higher = more signal.
Experiment [6] in a line: COS7 lysate on small-molecule microarray, probe aHis, 635 nm (AID 1123).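 Also: z-score combines 667nm fluorescence intensity with signal-to-noise per printed compound spot.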 To be noted: COS7 cell lysate, fluorescence, higher = more signal.
Experiment [7] in a line: compound binding in COS7 lysate, probe aLAP1, primary screen, cell lysate, small-molecule microarray (AID 1124).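 Also: lysate comes from COS7 cells expressing LAP1 and is applied at 0.3 µg/mL; score merges spot fluorescence near 667 nm with signal-to-noise over triplicate slides.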 To be noted: probe aLAP1, fluorescence, higher = more signal.
Experiment [8] relates to Sam68 (KHDRBS1). Kind of experiment: Sam68 small-molecule binders, primary screen, biochemical, small-molecule microarray, 635 nm fluorescence (AID 1125).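 Also: score merges 667 nm channel intensity with signal to noise over triplicate slides.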 To be noted: small-molecule microarray binding, higher = more signal.
For experiment [9], the system named is Chordin-like protein 2 (CHRDL2). Nature of the experiment: CHRDL2 small-molecule binders, primary screen, biochemical, small-molecule microarray, 635 nm fluorescence (AID 1126).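 Also: printed compound slides probed with Chrdl2 protein at 4 µg/mL for 1 h at 4 C; score merges 667 nm emission intensity with signal to noise over three replicate slides.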 To be noted: small-molecule microarray binding, fluorescence 635 nm; higher = more signal.
In experiment [10] the target is Concanavalin-A (Canavalia ensiformis) (UniProt P02866). Kind of experiment: ConA small-molecule binders, primary screen, artefact control for SMM control protein annotation, biochemical, small-molecule microarray, Alexa647 label, 635 nm (AID 1127).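 Also: z combines 667 nm emission intensity with signal-to-noise across three replicate slides.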 To be noted: ConA-A647 binding fluorescence, higher = more signal.
Experiment [11] in a line: anti-His antibody binders, primary screen, artefact control for SMM control protein annotation, biochemical, small-molecule microarray, 635 nm fluorescence (AID 1128).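 Also: score merges feature fluorescence with signal-to-noise for each printed compound spot.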 To be noted: anti-His Alexa647 antibody binding, higher = more signal.
Experiment [12] concerns Human papillomavirus type 1a E7 protein (residues 1-88). Kind of experiment: HPV1a E7 small-molecule binders, primary screen, biochemical, small-molecule microarray, residues 1-88, 635 nm (AID 1129). To be noted: small-molecule microarray binding, fluorescence 635 nm; higher = more signal.
Experiment [13] deals with Focal adhesion kinase 1 (Homo sapiens) (UniProt Q05397). Nature of the experiment: small-molecule microarray binders of FAK, primary screen, biochemical, 635/667 nm fluorescence, BSA, DTT (AID 1130).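 Also: composite of spot emission at 667 nm and signal to noise over triplicate slides.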 To be noted: PTK2 binding, 635 nm fluorescence, higher = more signal.
The test system of experiment [14] is Fibrinogen (Alexa647-labelled). Kind of experiment: fibrinogen binders on compound microarrays, profiling panel, artefact control for SMM control-protein annotation, biochemical, small-molecule microarray, 635/667 nm fluorescence (AID 1131).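 Also: z-score merges 667 nm fluorescence with per-spot signal-to-noise over triplicate slides.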 To be noted: fibrinogen-A647 binding fluorescence, higher = more signal.
Experiment [15] concerns the target Follistatin (Homo sapiens) (UniProt P19883). Nature of the experiment: follistatin binders on small-molecule microarrays, primary screen, biochemical, small-molecule microarray, 635/667 nm fluorescence (AID 1132). To be noted: FST binding, 635 nm fluorescence, higher = more signal.
Experiment [16] addresses Fibroblast growth factor 2 (Homo sapiens) (UniProt P09038). Kind of experiment: FGF2 binders on small-molecule microarrays, primary screen, biochemical, small-molecule microarray, 635/667 nm fluorescence (AID 1133). To be noted: small-molecule microarray binding, FGF2, fluorescence 635/667; higher = more signal.
A short description of experiment [17]: mitochondrial membrane potential change in A549 cells, profiling panel, cell-based, JC-1 fluorescence, basal, 24 h, 100 nL (AID 1138).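 Also: A549 lung adenocarcinoma cells under basal conditions with no added stimulus; test concentration not given here.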 To be noted: higher = more signal.
The test system of experiment [18] is Lefty1. Kind of experiment: Lefty1 binders on small-molecule microarrays, primary screen, biochemical, small-molecule microarray, 635/667 nm fluorescence (AID 1139). To be noted: small-molecule microarray binding, fluorescence 635/667; higher = more signal.
Experiment [19] deals with wheat germ agglutinin (Triticum aestivum), Alexa647-labelled. Kind of experiment: wheat germ agglutinin binders on compound microarrays, profiling panel, artefact control for SMM control-protein annotation, biochemical, small-molecule microarray, 635/667 nm fluorescence (AID 1140).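 Also: score merges 667 nm feature emission with signal to noise over triplicate slides.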 To be noted: WGA-A647 binding, 635 nm fluorescence, higher = more signal.
Experiment [20] deals with Luciferin 4-monooxygenase (Photinus pyralis) (UniProt P08659). Nature of the experiment: firefly luciferase enzyme inhibitors, primary screen, biochemical, luminescence, purified enzyme, 2006 set (AID 1141).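 Also: cell-free assay with purified firefly luciferase at 100 ng per well in PBS; test concentration not given here.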 To be noted: SteadyGlo luminescence, 30 min, higher = more signal, called active from +8 up or from −8 down.

Activity calls are given as the source filed them.

Sequence of Fibroblast growth factor 2 (Homo sapiens) (P09038 whole entry, looked up): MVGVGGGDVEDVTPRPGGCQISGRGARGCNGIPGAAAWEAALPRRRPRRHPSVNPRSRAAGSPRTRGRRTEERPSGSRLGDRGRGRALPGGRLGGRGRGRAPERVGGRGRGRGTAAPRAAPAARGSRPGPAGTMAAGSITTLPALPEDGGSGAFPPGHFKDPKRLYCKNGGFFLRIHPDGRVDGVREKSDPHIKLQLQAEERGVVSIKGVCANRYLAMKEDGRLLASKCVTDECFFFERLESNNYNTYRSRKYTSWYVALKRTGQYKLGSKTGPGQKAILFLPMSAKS
Sequence of Focal adhesion kinase 1 (Homo sapiens) (Q05397 whole entry, looked up): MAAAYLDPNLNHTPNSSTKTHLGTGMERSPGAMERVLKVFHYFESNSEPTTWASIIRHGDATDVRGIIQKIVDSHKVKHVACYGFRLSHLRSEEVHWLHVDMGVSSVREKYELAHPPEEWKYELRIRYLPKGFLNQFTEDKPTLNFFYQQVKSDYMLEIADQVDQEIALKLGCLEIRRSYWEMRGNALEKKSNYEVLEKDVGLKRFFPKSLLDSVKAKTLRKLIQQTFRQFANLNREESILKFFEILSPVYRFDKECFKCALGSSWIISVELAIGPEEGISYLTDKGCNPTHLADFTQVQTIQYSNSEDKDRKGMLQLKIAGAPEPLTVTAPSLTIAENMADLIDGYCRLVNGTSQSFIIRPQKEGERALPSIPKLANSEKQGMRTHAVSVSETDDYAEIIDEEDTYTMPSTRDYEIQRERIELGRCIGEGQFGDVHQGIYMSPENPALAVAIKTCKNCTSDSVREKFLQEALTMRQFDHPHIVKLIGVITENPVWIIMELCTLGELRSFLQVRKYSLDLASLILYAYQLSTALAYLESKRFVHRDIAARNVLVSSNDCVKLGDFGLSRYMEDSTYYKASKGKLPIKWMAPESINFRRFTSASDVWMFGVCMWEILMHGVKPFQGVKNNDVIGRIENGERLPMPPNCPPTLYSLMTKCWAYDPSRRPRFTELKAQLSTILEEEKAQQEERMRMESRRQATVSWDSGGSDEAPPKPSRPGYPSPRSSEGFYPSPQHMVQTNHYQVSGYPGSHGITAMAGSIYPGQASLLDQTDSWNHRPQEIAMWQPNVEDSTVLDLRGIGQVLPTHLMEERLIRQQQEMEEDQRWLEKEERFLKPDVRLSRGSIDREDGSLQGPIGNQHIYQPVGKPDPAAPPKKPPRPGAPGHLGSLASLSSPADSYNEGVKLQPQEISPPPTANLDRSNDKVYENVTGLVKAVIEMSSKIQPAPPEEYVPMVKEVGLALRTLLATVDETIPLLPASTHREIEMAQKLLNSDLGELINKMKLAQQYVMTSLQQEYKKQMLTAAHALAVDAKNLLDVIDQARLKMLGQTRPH
Sequence of Albumin (Bos taurus) (P02769 whole entry, looked up): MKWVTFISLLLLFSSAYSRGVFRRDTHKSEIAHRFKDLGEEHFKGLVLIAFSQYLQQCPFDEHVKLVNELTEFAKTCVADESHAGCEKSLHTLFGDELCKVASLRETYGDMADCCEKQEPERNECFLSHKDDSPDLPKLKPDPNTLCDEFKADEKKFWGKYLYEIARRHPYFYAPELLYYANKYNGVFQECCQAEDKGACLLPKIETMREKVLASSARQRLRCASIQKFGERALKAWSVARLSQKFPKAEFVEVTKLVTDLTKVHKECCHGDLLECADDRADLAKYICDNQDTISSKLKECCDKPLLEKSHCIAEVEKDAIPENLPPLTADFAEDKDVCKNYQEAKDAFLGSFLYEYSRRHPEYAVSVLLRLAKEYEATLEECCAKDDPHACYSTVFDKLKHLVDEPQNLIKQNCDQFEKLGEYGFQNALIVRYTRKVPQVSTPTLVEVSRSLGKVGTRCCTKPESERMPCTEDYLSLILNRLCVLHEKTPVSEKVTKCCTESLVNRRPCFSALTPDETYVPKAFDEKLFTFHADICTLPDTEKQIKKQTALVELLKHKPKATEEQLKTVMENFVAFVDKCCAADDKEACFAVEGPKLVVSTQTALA
Sequence of Luciferin 4-monooxygenase (Photinus pyralis) (P08659 whole entry, looked up): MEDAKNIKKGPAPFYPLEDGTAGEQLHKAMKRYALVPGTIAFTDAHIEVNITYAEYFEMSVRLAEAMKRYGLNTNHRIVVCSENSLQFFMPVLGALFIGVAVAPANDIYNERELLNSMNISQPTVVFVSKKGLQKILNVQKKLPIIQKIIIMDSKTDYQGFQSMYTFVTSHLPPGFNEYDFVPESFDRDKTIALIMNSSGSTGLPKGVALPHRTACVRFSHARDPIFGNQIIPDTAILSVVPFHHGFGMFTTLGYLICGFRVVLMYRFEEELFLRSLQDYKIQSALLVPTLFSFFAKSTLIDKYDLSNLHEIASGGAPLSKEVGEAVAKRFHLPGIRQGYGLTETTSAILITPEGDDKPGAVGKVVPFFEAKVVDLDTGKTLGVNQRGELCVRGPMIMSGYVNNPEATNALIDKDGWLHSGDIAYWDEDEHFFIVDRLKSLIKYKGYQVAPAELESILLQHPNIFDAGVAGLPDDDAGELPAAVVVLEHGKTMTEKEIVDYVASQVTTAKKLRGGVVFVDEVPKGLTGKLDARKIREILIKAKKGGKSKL
Sequence of Concanavalin-A (Canavalia ensiformis) (P02866 whole entry, looked up): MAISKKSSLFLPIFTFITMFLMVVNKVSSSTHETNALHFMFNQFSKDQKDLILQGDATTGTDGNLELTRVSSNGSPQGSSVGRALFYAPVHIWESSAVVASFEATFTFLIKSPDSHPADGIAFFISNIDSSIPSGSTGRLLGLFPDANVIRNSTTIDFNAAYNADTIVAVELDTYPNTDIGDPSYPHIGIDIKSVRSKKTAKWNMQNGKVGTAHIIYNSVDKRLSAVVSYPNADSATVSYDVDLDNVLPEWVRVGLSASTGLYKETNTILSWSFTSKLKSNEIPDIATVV
Sequence of Follistatin (Homo sapiens) (P19883 whole entry, looked up): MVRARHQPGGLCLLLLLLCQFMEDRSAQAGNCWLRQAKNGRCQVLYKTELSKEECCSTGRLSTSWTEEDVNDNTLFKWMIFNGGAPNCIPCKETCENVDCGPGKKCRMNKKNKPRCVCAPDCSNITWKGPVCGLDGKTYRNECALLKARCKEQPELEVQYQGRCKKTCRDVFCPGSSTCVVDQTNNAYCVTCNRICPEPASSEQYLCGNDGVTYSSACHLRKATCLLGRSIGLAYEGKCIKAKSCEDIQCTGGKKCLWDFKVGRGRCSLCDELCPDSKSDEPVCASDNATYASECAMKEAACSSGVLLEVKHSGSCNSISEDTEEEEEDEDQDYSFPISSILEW

Regarding `COc1ccc([Si](C)(C)[C@H]2[C@H](CC(=O)N3CCC[C@H]3CO)O[C@@]3(C(=O)N(Cc4cccc(N5C(=O)COc6ccccc65)c4)c4ccccc43)[C@@H]2C)cc1`, the composite z-score is 0.34 in experiment [1]; 0.0293 in [3]; -0.0556 in experiment [4]; 0.437 in [5]; 2.38 in [6]; 0.125 in [7]. Moreover, the composite z-score in experiment [8] was 1.26; in [9], 0.959; in [10] it was 0.997; in experiment [11] it was 0.514; in experiment [12] it was 0.885; in experiment [13], 0.392. Moreover, the composite z-score in experiment [14] is -0.07; in experiment [15] it was 0.727; in experiment [16] it was 1.68; in experiment [18] it was 0.994; in experiment [19], -0.32. Moreover, in experiment [2], the composite Z-score was 0.33 (inactive). In addition, the z-score in [17] is 4.31; in [20], -2.36 (inactive).
On to `C[C@@H](c1ccccc1)N1C(=O)[C@H]2[C@H]3[C@H](O)[C@H](O)CC(=NNC(=O)OCc4ccccc4)[C@H]3CC[C@H]2C1=O`, for which the composite z-score was 0.3 in experiment [1]; -0.046 in experiment [3]; -0.0978 in experiment [4]; -0.112 in experiment [5]; 0.947 in [6]; 0.221 in [7]. Further, the composite z-score in [8] was -0.495; in experiment [9] it was 0.13; in experiment [10], 0.0811; in experiment [11] it was 0.496; in [12], -0.387; in experiment [13], -0.048. The composite z-score in experiment [14] was 0.253; in experiment [15] it was -0.351; in experiment [16] it was 0.0573; in [18] it was -0.211; in experiment [19], -0.105. The composite Z-score in [2] is 0.281 (inactive). For the same compound, the z-score in experiment [17] is -0.118; in [20], 0.502 (inactive).
Turning to `CO[C@@H]1COC(=O)[C@@H]2CCCN2C(=O)[C@@H](C)COC(=O)[C@H](COCc2ccccc2)NC(=O)CC=C[C@H]1C`, the composite z-score in [1] is 0.0307; in experiment [3] it was -0.059; in [4] it was -0.147; in [5], 0.12; in [6], 1.35; in [7], -0.0015. For the same compound, the composite z-score in [8] turned out to be 0.813; in experiment [9], 0.611; in [10] it was 0.379; in [11], 0.284; in experiment [12] it was 0.692; in [13] it was 0.0252. In addition, the composite z-score in experiment [14] was 0.385; in experiment [15], 0.421; in experiment [16], 0.27; in [18] it was 0.698; in experiment [19], -0.07. In addition, the composite Z-score in experiment [2] is -0.413 (inactive). Moreover, the z-score was -0.714 in [17] and 0.951 (inactive) in [20].
On to `CO[C@H]1COC(=O)CC=C[C@H](C)[C@@H](NS(=O)(=O)c2ccc(C)cc2)COC(=O)CC=C[C@@H]1C`, for which the composite z-score in experiment [1] was -0.498; in [3], -0.0436; in experiment [4] it was -0.151; in experiment [5] it was -0.0698; in experiment [6] it was -0.51; in experiment [7], 0.216. For the same compound, the composite z-score is 0.165 in experiment [8]; 0.713 in experiment [9]; -0.408 in experiment [10]; 2.79 in experiment [11]; 0.0835 in experiment [12]; 0.0018 in experiment [13]. For the same compound, the composite z-score was 0.0607 in [14]; 0.932 in experiment [15]; 0.585 in experiment [16]; 0.819 in experiment [18]; -0.0118 in experiment [19]. Besides, in experiment [2], the composite Z-score was -0.38 (inactive). For the same compound, the z-score was -0.662 in [17] and -0.277 (inactive) in experiment [20].
For `CCOC(=O)[C@H](CC(C)C)NC(=O)CCC1CC(OC(=O)NCc2cccc3ccccc23)CC2(CCCC(COC(=O)NCCN3CCOCC3)O2)O1` (stereo not given in full), the composite z-score in [1] was 0.363; in [3] it was -0.0014; in [4], -0.19; in [5], 0.306; in experiment [6], 0.934; in [7], 0.324. Moreover, the composite z-score in experiment [8] is 1.3; in experiment [9], 0.915; in [10] it was 0.793; in experiment [11], 0.804; in experiment [12], 1.17; in [13] it was 0.465. In addition, the composite z-score in experiment [14] is 0.356; in [15] it was 0.68; in [16], 0.685; in experiment [18], 0.551; in experiment [19], 0.255. In addition, in experiment [2], the composite Z-score was 0.0928 (inactive). For the same compound, the z-score was 0.154 in experiment [17] and 1.03 (inactive) in experiment [20].

The values above are taken from PubChem BioAssay.
